Screening results deposited in PubChem by several laboratories.
Hits are enriched below; roughly 1.8% of the tested compounds scored in any of these assays.
MazEF act = activators of E. coli MazEF toxin-antitoxin RNase | P0AE70 | FAM/BHQ RNA-DNA oligo cleavage fluorescence, 5 h | activation, % at 20 µM | actives 0.32% (n = 350,000); in the data active means activation above about 50%
Target sequence (P0AE70 whole entry, looked up): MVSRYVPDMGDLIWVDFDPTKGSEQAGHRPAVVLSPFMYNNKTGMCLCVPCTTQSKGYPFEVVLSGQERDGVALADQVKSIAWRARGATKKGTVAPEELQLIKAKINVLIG
PrPC TRFRET = inhibitors of human cell surface prion protein PrPC; TR-FRET read-out; actives 0.43% (n = 370,000); inhibition, % at 13.8 µM; AID 720596; in the data active means inhibition above about 24%
PrP UTR inh = suppresses PrP 5' UTR mRNA reporter expression; cell-based PrP 5' UTR mRNA reporter, plate reader; inhibition, % (no concentration beside the values); actives 0.35% (n = 340,000); in the data active means inhibition above about 52%
PfHsp40 rescue = restores yeast growth despite PfHsp40 toxicity | S. cerevisiae expressing PfHsp40, growth rescue, ATP luminescence | growth rescue, % at 12.5 µM | actives 0.68% (n = 340,000); in the data active means growth rescue above about 28%, passing the limit was not always enough; inconclusive means no clear call, values can overlap the other calls;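 further: yeast W303a lacking pdr1 and pdr3 grown in galactose medium; growth measured after three days at 30 °C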
PriA SSB inh = blocks PriA binding to SSB C-terminal tail; AlphaScreen SSBct-PriA binding, biotinylated peptide; inhibition, % at 33 µM; actives 0.6% (n = 430,000); in the data active means inhibition mostly above about 37%, no sharp cut-off; inactive means mostly below about 20%
Of the large screens only hits and unclear results are named; the others gave an inactive call; ! = repeats disagree.

CCOc1ccccc1OCCn1ncc2ccc(OC)c(OC)c2c1=O	none
CNc1ccc(Br)cc1C(=O)c1ccccc1	none (no result: MazEF act, PrPC TRFRET, PrP UTR inh, PfHsp40 rescue)
O=C(/C=C/c1ccco1)NC(=S)NNC(=O)c1cnccn1	PriA SSB inh 66 (no result: MazEF act, PrPC TRFRET, PrP UTR inh, PfHsp40 rescue)
Cc1c(CCO)c(=O)n(C)n1C(=O)c1ccc(F)cc1	none
O=C1c2ccccc2NC2(CCCC2)N1N=C1CCCC1	none
CS(=O)(=O)c1sc(C#N)c2c1C(=O)CC(c1ccccc1)C2 (stereo not given)	PrPC TRFRET 51
COc1ccc(S(=O)(=O)N2CCC(C(=O)NCCC(=O)Nc3ccc(Cl)cc3)CC2)cc1	MazEF act 55
O=[N+]([O-])c1cc(F)c(N2CCc3ccccc3C2)cc1N1CCCCCC1	PriA SSB inh 65 (no result: MazEF act, PrPC TRFRET, PrP UTR inh, PfHsp40 rescue)
CCCCC(c1nnnn1CC1CCCO1)N1CCN(Cc2ccccc2)CC1 (stereo not given)	none
CCOc1ccc(C2C(C#N)=C(N)N3C(=C2C#N)Sc2ccccc23)cc1 (stereo not given)	MazEF act 100 (no result: PrPC TRFRET)
CCN(CC)c1ccc(CNc2ccc(Br)cn2)cc1	none
Oc1ccc(-c2ccccc2F)c2cccnc12	none (no result: MazEF act, PrP UTR inh, PfHsp40 rescue, PriA SSB inh)
Cc1nnc(NC(=O)CSc2ccc(-c3ccccn3)nn2)s1	PriA SSB inh 56 (no result: MazEF act, PrPC TRFRET, PrP UTR inh, PfHsp40 rescue)
CC(=O)c1ccc(NC(=O)CO/N=C(\C)c2cccs2)cc1	none (no result: PriA SSB inh)
C=C1C(=O)C23CCC4C(C)(C(=O)OC)CCCC4(C)C2CCC1(O)C3 (stereo not given)	PrPC TRFRET 86, PfHsp40 rescue 242
Cc1cccc(NC(=O)CSc2ccc(-c3ccccn3)nn2)c1C	PfHsp40 rescue 200
NC(=NOC(=O)COc1ccc([N+](=O)[O-])cc1)c1cccnc1	none (no result: MazEF act, PrPC TRFRET, PrP UTR inh, PfHsp40 rescue)
C=CCN(CC=C)C(=S)NC(=O)c1ccc(OC)c(Br)c1	PfHsp40 rescue 55.6 (no result: PrPC TRFRET)
Cc1cccc(C=NNC(=O)C[n+]2ccccc2)c1	none (no result: MazEF act, PrPC TRFRET, PrP UTR inh, PfHsp40 rescue)
CCOc1ccc(NC(=O)C2CCCN(S(=O)(=O)c3ccc4[nH]c(=O)ccc4c3)C2)cc1 (stereo not given)	PfHsp40 rescue 49
CCN(CC)c1ccc(/C=N/NC(=O)c2c(Cl)cnn2C)c(O)c1	PfHsp40 rescue 546.1 (no result: PriA SSB inh)
COc1cc(/C=N/NC(=O)c2ccc(COc3cc(C)ccc3C(C)C)cc2)cc(OC)c1O	none (no result: PriA SSB inh)
Cc1cccc(CSc2nnnn2-c2ccccc2)c1	PfHsp40 rescue 33
COc1ccc(/C=C2/Sc3ccc(C(=O)N4CCc5ccccc5C4)cc3NC2=O)cc1	PfHsp40 rescue 48
N/C(=N\OC(=O)c1ccc(Cl)cc1)c1ccn[nH]1	PfHsp40 rescue 33.5 (no result: PriA SSB inh)
COc1ccc(S(=O)(=O)NCc2cc(=O)n(C)c(=O)n2C)cc1C	PfHsp40 rescue 41.0
O=C(O)CCc1ccc(O)c2ncccc12	PriA SSB inh 114 (no result: MazEF act, PrPC TRFRET, PrP UTR inh, PfHsp40 rescue)
CCc1cccc2sc(N(CCCn3ccnc3)C(=O)c3ccco3)nc12	PriA SSB inh 109.9 (no result: MazEF act, PrPC TRFRET, PrP UTR inh, PfHsp40 rescue)
COc1ccc(OCC(=O)Nc2nc3c(s2)CCCC3)cc1	none
NS(=O)(=O)c1ccc(NC(=O)c2ccc3c(c2)CCCC3)cc1	MazEF act 72
CN1CCN(C2CCN(c3ccc(Nc4nnc(Cl)c(Nc5ccccc5S(C)(=O)=O)n4)c(OC(CF)CF)c3)CC2)CC1	PfHsp40 rescue 329
Clc1ccccc1/C=N/NC1=Nc2cccc3cccc1c23	MazEF act 231 (no result: PriA SSB inh)
CCN(CC)c1ccc(/C=c2\sc3nc4ccccc4n3c2=O)c(O)c1	none (no result: PriA SSB inh)
CCCCOc1ccc2c(c1)C(=O)c1cc(O)ccc1-2	PfHsp40 rescue 284
CCOc1ccc(/C(C)=N/NC(=O)C(OC)c2ccccc2)cc1 (stereo not given)	none (no result: PriA SSB inh)
COc1ccc(-c2cc3ccccc3n2CC(O)Cn2nc(C)cc2C)cc1 (stereo not given)	PriA SSB inh 47
O=C1c2ccccc2-n2c1nc1ccccc1c2=O	PfHsp40 rescue 58
Cc1nnc(NC(=O)COc2cccc3ccc(N4CCN(C(=O)c5ccco5)CC4)nc23)s1	none (no result: MazEF act, PrPC TRFRET, PrP UTR inh, PfHsp40 rescue)
CCOC(=O)/C=c1\s/c(=C\c2ccc3cc(OC)ccc3c2)c(=O)n1CC(=O)NCC1CCCO1 (stereo not given)	MazEF act 170 (no result: PriA SSB inh)
CCOC(=O)[C@]12Cc3cc(Cl)ccc3[C@H]1N(C1CCCCC1)C(=O)c1cc(OC)ccc12	PrPC TRFRET 47 (no result: MazEF act, PrP UTR inh, PfHsp40 rescue, PriA SSB inh)
O=[N+]([O-])c1cc(C=NN2CCCCC2)ccc1Cl	PriA SSB inh 43 (no result: MazEF act, PrPC TRFRET, PrP UTR inh, PfHsp40 rescue)
Cc1ccc(NC(=O)CSc2nc3ccccc3c(=O)n2Cc2cccs2)cc1	none
CN1CCN(C(=S)c2cn(CCOc3ccccc3F)c3ccccc23)CC1	PriA SSB inh 39
CCCSc1nnc(N)s1	none
CN(CC(=O)Nc1ccccc1Br)C(=O)c1ccc(COc2ccccc2)cc1	none
CCOC(=O)[C@]12Cc3cc(C)ccc3[C@H]1N(C1CCCCC1)C(=O)c1ccccc12	PrPC TRFRET 38 (no result: MazEF act, PrP UTR inh, PfHsp40 rescue, PriA SSB inh)
O=C(C1=C(O)/C(=C/c2ccc(O)cc2)CCC1)C(F)(F)F	none
O=C(CS(=O)(=O)c1ccccc1)Nc1ccc(Cl)cn1	none
COC(=O)Cc1[nH]n(-c2ccccc2)c(=O)c1C(C)=Nc1ccccc1	none
COC(=O)C1=C(C)OC(N)=C(C#N)C1c1c(C)nn(C)c1C (stereo not given)	PfHsp40 rescue 68
CNC(=O)c1c(NC(=O)CS(=O)(=O)c2ccc(Cl)cc2)sc(C)c1C	none
O=C(CC(=O)c1cc(Cl)ccc1O)c1ccccc1	none
CCC(C)C(=O)Nc1cc(C(=O)OC)ccc1C(=O)OC (stereo not given)	none (no result: PrPC TRFRET)
CCOC(=O)c1ccc(N2C(=O)CC(N3CCC(O)(c4ccc(Cl)cc4)CC3)C2=O)cc1 (stereo not given)	PfHsp40 rescue 534
C/C(=N\NC(=O)C1COc2ccccc2O1)c1ccc(Cl)s1 (stereo not given)	none (no result: PriA SSB inh)
COc1ccc(N2CCN(c3ncnc4scc(-c5ccccc5)c34)CC2)cc1	PriA SSB inh 46
Cc1ccc(COc2ccc(Br)cc2/C=N/O)cc1	PfHsp40 rescue 449.9 (no result: PriA SSB inh)
Cc1c(Cl)ccc2sc(N(CCCn3ccnc3)C(=O)c3ccco3)nc12	PriA SSB inh 69.3 (no result: MazEF act, PrPC TRFRET, PrP UTR inh, PfHsp40 rescue)
Clc1ccc(CCNc2nc3ccccc3s2)cc1	PfHsp40 rescue 217
CN(C)N=Cc1ccc([N+](=O)[O-])cc1[N+](=O)[O-]	none (no result: MazEF act, PrPC TRFRET, PrP UTR inh, PfHsp40 rescue)
CCNC(=S)N/N=C/c1cccs1	none (no result: PriA SSB inh)
CCN(CC)c1ccc(/C=N/NC(=O)c2cccc(S(=O)(=O)N3CCOCC3)c2)c(O)c1	PfHsp40 rescue 230.9 (no result: PriA SSB inh)
CCCc1nnc(SCC(=O)O)n1N=Cc1ccc2c(c1)OCO2	none (no result: MazEF act, PrPC TRFRET, PrP UTR inh, PfHsp40 rescue)
CCOC(=O)CNc1nc(-c2ccncc2)nc2ccccc12	none
O=C(NCc1ccccc1)OCCN1C(=O)CCC12CCCCC2	none (no result: MazEF act, PrP UTR inh, PfHsp40 rescue, PriA SSB inh)
O=C(c1ccco1)N1N=C(c2ccc(Br)cc2)CC1c1ccccc1O (stereo not given)	none (no result: MazEF act, PrPC TRFRET, PrP UTR inh, PfHsp40 rescue)
Cc1cc(C)nc(SCc2nnc(SCC(N)=O)n2Cc2ccco2)n1	none
CCOC(=O)c1sc(-c2ccc(Cl)cc2Cl)nc1O	PfHsp40 rescue 60
CC(=O)NC(CSC(CC(=O)c1ccco1)c1ccc(C)cc1)C(=O)O (stereo not given)	MazEF act 249
Clc1cccc(C(Cc2nc3ccccc3[nH]2)=NNc2ccccc2)c1	none (no result: MazEF act, PrPC TRFRET, PrP UTR inh, PfHsp40 rescue)
